Here are results for 26 compounds from PubChem BioAssay (EPA / NIEHS).

A short description of experiment [1]: TOX21_p53_BLA_p2_viability: Viability Assessment in the Tox21 HCT-116 p53 Agonism Beta-lactamase Assay, Phase 2 (AID 2283591).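 Further: compound exposure lasted 16 h at 37 °C; actives lower the ATP signal meaning cytotoxicity.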 Summed up: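 HCT-116 p53-bla cells (4000/well) rested 5 h at 37C, then received compounds in DMSO (217-fold dilution) for 16 h at 37C, 5% CO2. After the CCF4 read, CellTiter-Glo was added; ATP luminescence was read after 30 min at room temperature.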

The target of experiment [2] is Cellular tumor antigen p53 (Homo sapiens) (UniProt P04637). As to the kind of experiment: TOX21_p53_BLA_p3_ratio: Tox21 HCT-116 p53 Agonism Beta-lactamase Assay, Ratio, Phase 3 (AID 2283596). In short, it runs like this: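 HCT116 p53-bla cells (4000/well) given compound in DMSO (217-fold dilution) after 5 h, incubated 16 h at 37C. CCF4-AM substrate 2 h at room temperature; 460/530 nm emission ratio, gain fitted against DMSO.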
Sequence of Cellular tumor antigen p53 (Homo sapiens) (P04637 whole entry, looked up): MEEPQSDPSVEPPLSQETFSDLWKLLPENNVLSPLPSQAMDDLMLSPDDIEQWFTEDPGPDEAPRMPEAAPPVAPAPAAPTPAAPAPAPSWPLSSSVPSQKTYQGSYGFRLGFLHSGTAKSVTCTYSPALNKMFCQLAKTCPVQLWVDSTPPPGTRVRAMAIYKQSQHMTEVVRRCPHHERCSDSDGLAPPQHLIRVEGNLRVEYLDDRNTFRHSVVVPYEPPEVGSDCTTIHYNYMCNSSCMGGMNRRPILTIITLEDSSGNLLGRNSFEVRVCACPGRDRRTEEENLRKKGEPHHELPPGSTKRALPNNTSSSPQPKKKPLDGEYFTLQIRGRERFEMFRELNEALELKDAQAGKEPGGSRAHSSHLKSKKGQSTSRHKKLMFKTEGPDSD

The target is the same in experiment [3]. As to the kind of experiment: TOX21_p53_BLA_p5_ratio: Tox21 HCT-116 p53 Agonism Beta-lactamase Assay, Ratio, Phase 5 (AID 2283599). Summed up:
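HCT-116 cells carrying a p53-inducible beta-lactamase reporter were seeded at 4000 cells/well and dosed after 5 h with compound in DMSO (217-fold dilution). After 16 h at 37C, CCF4-AM substrate was added for 2 h, and the 460/530 nm emission ratio was scored as gain-of-signal versus DMSO.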

For experiment [4] the target is unchanged. Kind of experiment: TOX21_p53_BLA_p4_ratio: Tox21 HCT-116 p53 Agonism Beta-lactamase Assay, Ratio, Phase 4 (AID 2283601). In short, it runs like this: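 HCT116 cells carrying an inducible beta-lactamase reporter were plated at 4000 cells/well, rested 5 h, then exposed to compounds in DMSO (217-fold dilution) for 16 h at 37C. CCF4-AM substrate was loaded 2 h at room temperature; 460/530 nm emission ratio scored gain-of-signal versus DMSO.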

Experiment [5] is described as follows: TOX21_p53_BLA_p4_viability: Viability Assessment in the Tox21 HCT-116 p53 Agonism Beta-lactamase Assay, Phase 4 (AID 2283597).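 Further: hits lower the luminescence signal meaning cytotoxicity.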 Summed up: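 Luminescent ATP readout (CellTiter-Glo, 30 min, room temperature) in the same wells as the p53 bla ratio. HCT116 cells were treated for 16 h at 37C with DMSO-dissolved compounds.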
A short description of experiment [6]: TOX21_p53_BLA_p5_viability: Viability Assessment in the Tox21 HCT-116 p53 Agonism Beta-lactamase Assay, Phase 5 (AID 2283600). In short, it runs like this:
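Seeded cells (4000/well) settle 5 h before compound addition. Plates then incubate 16 h at 37C, receive FRET substrate for 2 h, and finally CellTiter-Glo, with luminescence measured after a 30 min room-temperature incubation.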

Experiment [7] has as its target Thyroid hormone receptor alpha (Rattus norvegicus) + Thyroid hormone receptor beta (Rattus norvegicus) (UniProt P18113+P63059). Kind of experiment: TOX21_TR_LUC_GH3_Antagonist_Followup: Tox21 GH3 Thyroid Hormone Receptor Antagonism Luciferase Follow-Up Assay (AID 2283942). In short, it runs like this:
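Rat pituitary GH3 cells with a TRα/TRβ-driven luciferase reporter, 5 h attachment, then 15 concentrations (92 uM to 5nM final) plus 1.0 nM T3 agonist, 24 h at 37C/5% CO2. ONE-Glo luminescence; signal change fitted against DMSO baseline.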

For another experiment, the target named is THRA (gene 7067) (UniProt P10827). As to the kind of experiment: TOX21_TRA_COA_Antagonist_Followup_ratio: Tox21 Thyroid Hormone Receptor alpha Antagonism through Coactivator Recruitment Follow-Up Assay, Ratio (AID 2283953). Summed up: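 520:495 nm emission ratio (excitation 340 nm) reports fluorescein-SRC-2 peptide recruitment to GST-TRα LBD by TR-FRET with Tb anti-GST antibody. Values were normalized to DMSO (0%) and T3 control wells (100%); loss of signal indicated antagonism.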
Sequence of THRA (gene 7067) (P10827 whole entry, looked up, the tested form may be a part): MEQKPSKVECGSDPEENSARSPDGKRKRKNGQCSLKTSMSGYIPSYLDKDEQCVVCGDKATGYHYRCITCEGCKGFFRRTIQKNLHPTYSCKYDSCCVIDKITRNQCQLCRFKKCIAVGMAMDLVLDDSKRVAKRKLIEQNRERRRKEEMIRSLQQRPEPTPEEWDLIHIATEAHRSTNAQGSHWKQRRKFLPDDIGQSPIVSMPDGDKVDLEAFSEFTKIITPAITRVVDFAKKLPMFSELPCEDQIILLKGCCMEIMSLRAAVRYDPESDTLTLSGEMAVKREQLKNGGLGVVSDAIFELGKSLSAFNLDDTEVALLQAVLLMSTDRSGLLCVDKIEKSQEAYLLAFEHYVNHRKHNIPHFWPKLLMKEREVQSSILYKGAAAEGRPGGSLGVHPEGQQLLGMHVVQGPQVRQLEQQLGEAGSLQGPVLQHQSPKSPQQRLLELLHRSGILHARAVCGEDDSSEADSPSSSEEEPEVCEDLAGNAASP

For another experiment, the target named is THRB (gene 7068) (UniProt P10828). As to the kind of experiment: TOX21_TRB_COA_Antagonist_Followup_ratio: Tox21 Thyroid Hormone Receptor beta Antagonism through Coactivator Recruitment Follow-Up Assay, Ratio (AID 2283967). In short, it runs like this: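 Cell-free TR-FRET coactivator recruitment with GST-tagged TRβ LBD (5.0 nM) and fluorescein-labeled SRC-2 peptide (200 nM) detected by terbium anti-GST antibody (2 nM). The 520:495 nm emission ratio was normalized to DMSO (0%) and T3 (100%).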
Sequence of THRB (gene 7068) (P10828 whole entry, looked up, the tested form may be a part): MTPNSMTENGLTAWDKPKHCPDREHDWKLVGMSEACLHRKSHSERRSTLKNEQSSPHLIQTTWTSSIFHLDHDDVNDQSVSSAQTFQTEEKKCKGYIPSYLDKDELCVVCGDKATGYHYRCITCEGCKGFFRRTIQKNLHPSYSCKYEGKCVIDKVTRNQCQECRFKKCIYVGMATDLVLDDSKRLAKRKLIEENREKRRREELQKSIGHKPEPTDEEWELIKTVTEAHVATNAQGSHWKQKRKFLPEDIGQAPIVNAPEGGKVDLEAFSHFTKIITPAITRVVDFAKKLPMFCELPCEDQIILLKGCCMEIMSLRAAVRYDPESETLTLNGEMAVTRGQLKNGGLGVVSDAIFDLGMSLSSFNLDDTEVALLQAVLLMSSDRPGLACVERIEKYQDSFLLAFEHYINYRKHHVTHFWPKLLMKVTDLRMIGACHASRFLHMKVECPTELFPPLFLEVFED

Experiment [8] is described as follows: TOX21_TR_RXR_BLA_Antagonist_Followup_viability: Viability Assessment in the Tox21 Thyroid Hormone Receptor beta Retinoid X Receptor alpha (RXRa) Antagonism Beta-lactamase (BLA) Follow-Up Assay (AID 2283979). Summed up:
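RXRa-UAS-bla HEK293T cells seeded 2,500/well in phenol red-free DMEM with 2% charcoal-stripped FBS, attached 5 h, then exposed to compounds at 11 concentrations in triplicate for 16 h at 37C/5% CO2. Viability read by CellTiter-Glo ATP luminescence; bidirectional fit versus DMSO.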

Experiment [9] can be described thus: CCTE_Harrill_HTTr_Viability_MCF7: CCTE's 6-hour Cell Viability Assessment for the High-Throughput Transcriptomics (HTTr) Platform, in MCF-7 cells cultured in DMEM + 10% fetal bovine serum, Harrill Lab (AID 2284010; active means hit-call score of the fitted dose curve at least 0.9, where 1 is the maximum; inactive means score below 0.9). In short, it runs like this: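 MCF-7 cells in DMEM + 10% FBS, 384-well, exposed 6 h to an eight-point dilution series. Membrane integrity scored by high-content imaging of propidium iodide exclusion; bidirectional fit versus DMSO.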

The nature of experiment [10]: CCTE_Harrill_HTTr_Apoptosis_MCF7: CCTE's 6-hour Apoptosis Assessment for the High-Throughput Transcriptomics (HTTr) Platform, in MCF-7 cells cultured in DMEM + 10% fetal bovine serum, Harrill Lab (AID 2284011; active means hit-call score of the fitted dose curve at least 0.9, where 1 is the maximum; inactive means score below 0.9). In short, it runs like this: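 Apoptosis in MCF-7 cells grown in DMEM with 10% fetal bovine serum was scored after a six hour exposure by high content imaging of caspase-3/7 activation (CellEvent Caspase 3/7 Green), with DMSO serving as negative control and baseline.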

The target of experiment [11] is Cellular tumor antigen p53 (Homo sapiens) (UniProt P04637). Kind of experiment: TOX21_p53_BLA_p2_ratio: Tox21 HCT-116 p53 Agonism Beta-lactamase Assay, Ratio, Phase 2 (AID 2283592). In short, it runs like this: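 Human colon HCT116 cells with an inducible p53 beta-lactamase reporter are exposed to test chemicals for 16 h at 37C. Reporter induction is read as the 460/530 nm emission ratio after CCF4-AM loading, normalized to DMSO.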

Experiment [12] can be described thus: TOX21_p53_BLA_p3_viability: Viability Assessment in the Tox21 HCT-116 p53 Agonism Beta-lactamase Assay, Phase 3 (AID 2283593).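 Further: cells exposed to compound for 16 h before reading.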 Summed up:
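HCT-116 cells (4000/well) rested 5 h at 37C, then got DMSO compounds by pin tool (217-fold dilution) for 16 h at 37C, 5% CO2. After the bla read, CellTiter-Glo was added and luminescence read at 30 min, room temperature.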

Inconclusive results are not listed. Where a structure was tested more than once in an assay, its records may differ in their call. Active and inactive are the calls of the source. How the source made its calls, unless noted: active means hit-call score of the fitted dose curve at least 0.9, where 1 is the maximum; inconclusive means response in the unintended direction; inactive means score below 0.9. Where a SMILES comes first, the peptide text is derived from it. [ ]: non-standard residue; d: D form. pGlu = O=C1CC[C@@H](C(=O)O)N1

One may read the AC50 as the concentration at which the activity in the assay is half-maximal.

`CCc1cnc(C(=O)O)c(C(=O)O)c1`: the compound was classed as inactive in [1], in [2], in [3] and in [4].
Regarding `N[C@@H](C(=O)N[C@@H]1C(=O)N2C(C(=O)O)=C(CSc3cn[nH]n3)CS[C@H]12)c1ccc(O)cc1`, the compound was called inactive in [1], in experiment [5], in experiment [3] and in experiment [6].
`CC(C)(C)C(=O)CC(=O)C(C)(C)C`: the result in [1], in experiment [5] and in experiment [3] was inactive.
With `COC(=O)C(CN)c1c[nH]c2ccc(OC)cc12` (configuration not stated), the compound was called inactive in experiment [1], in experiment [2], in [3] and in [4].
Regarding `CC(C)=CC(=O)C=C(C)C`, the result in experiment [1], in [5], in experiment [3] and in experiment [6] was inactive.
As for `CC(C)(Sc1cc(C(C)(C)C)c(O)c(C(C)(C)C)c1)Sc1cc(C(C)(C)C)c(O)c(C(C)(C)C)c1`, the compound was called inactive in experiment [1], in [5], in experiment [3] and in [6].
As for `O=C(CCCCCCCCC#CI)Oc1ccccc1`, the result (in experiment [7]; with THRA (gene 7067); in the experiment with THRB (gene 7068); in experiment [8]) was inactive.
On to `Cc1ccc(C(C)NC(=O)[C@@H](NC(=O)OC(C)C)C(C)C)cc1` (some centres not stated), for which the outcome in [9] and in [10] was inactive.
Take `COC(=O)CCCCC(=O)O`: the outcome in experiment [11], in experiment [12] and in experiment [2] was inactive.
In the case of `CC1=C(C/C=C(\C)CCC[C@H](C)CCC[C@H](C)CCCC(C)C)C(=O)c2ccccc2C1=O`, the result in [1] and in experiment [4] was inactive.
With `CC[C@H](C)[C@H](NC(=O)[C@H](Cc1ccccc1)NC(=O)[C@H](C)NC(=O)[C@H](CC(=O)O)NC(=O)[C@H](CCCCN)NC(=O)[C@H](CO)NC(=O)[C@@H]1CCCN1C(=O)[C@@H]1CCC(=O)N1)C(=O)NCC(=O)N[C@@H](CC(C)C)C(=O)N[C@@H](CCSC)C(N)=O` ([pGlu]PSKDAFIGLM-NH2), the compound was called inactive in experiment [1], in [3], in experiment [6] and in [4].
With `OC[C@H]1O[C@@H](O[C@@H]2[C@@H](CO)O[C@](O)(CO)[C@H]2O)[C@H](O)[C@@H](O)[C@H]1O`, the outcome in experiment [1], in [3], in experiment [6] and in experiment [4] was inactive.
Regarding `Oc1ccc(-c2ccc(O)cc2)cc1`, the compound was classed as inactive in experiment [1], in [3] and in experiment [6]. Further, the half-maximal activity concentration (AC50) in experiment [4] was 46.8 µM (active).
For the compound `C[Si](C)(C)Cl`, the result in experiment [1] and in experiment [4] was inactive.
Consider `CC(=O)Nc1ccc(OC(C)=O)cc1`, for which the compound was classed as inactive in [1], in experiment [3], in experiment [6] and in experiment [4].
As for `COC1[C@@H](O[C@@H]2O[C@H](C)[C@@H](O[C@H]3C[C@@](C)(O)[C@H](OC(=O)CC(C)C)[C@H](C)O3)[C@H](N(C)C)[C@H]2O)[C@@H](CC=O)C[C@@H](C)[C@@H](O)/C=C/C=C/C[C@@H](C)OC(=O)C[C@H]1OC(C)=O` (some centres not stated), the result in experiment [11], in experiment [12], in experiment [2] and in experiment [5] was inactive.
In the case of `C[C@@H](CN(C)C)CN1c2ccccc2Sc2ccccc21`, the result in experiment [1], in experiment [3] and in [4] was inactive.
Take `CCCCCCCCCC#N`: the call in experiment [1], in experiment [3] and in experiment [4] was inactive.
Take `CC(C)(C)C1(O)CCN2CC3c4ccccc4CCc4cccc(c43)C2C1` (configuration not stated): the outcome in experiment [11] was inactive.
Take `COc1cc(/C=C/C(=O)O[C@H]2CC[C@]34C[C@]35CC[C@]3(C)[C@@H]([C@H](C)CCC=C(C)C)CC[C@@]3(C)[C@@H]5CC[C@H]4C2(C)C)ccc1O`: the result in [11], in experiment [12], in [2], in [5], in [3] and in [6] was inactive. Besides, the AC50 in [12] is 26.8 µM (active); in experiment [2], 23 µM (active); in experiment [3], 13.3 µM (active); in experiment [4], 6.07 µM (active).
For `CCSC(=O)N(CC)CC`, the result in experiment [11], in experiment [12] and in experiment [2] was inactive.
On to `C=CC(=O)OCC[N+](C)(C)C`, for which the result in experiment [11] was inactive.
Turning to `CCOC(=O)O[C@]1(C(=O)COC(=O)CC)CC[C@H]2[C@@H]3CCC4=CC(=O)C=C[C@]4(C)[C@H]3[C@@H](O)C[C@@]21C`, the compound was classed as inactive in experiment [1], in [3] and in [4].
For `c1ccsc1`, the outcome in [11] was inactive.
For `CCCCCCCC/C=C\CCCCCCCCCCCC(=O)O`, the outcome in [1], in experiment [3] and in [4] was inactive.
As to `CCC(O)C(C)(C)C` (configuration not stated), the call in [1], in experiment [6] and in [4] was inactive.
